Experimental data published in PubChem BioAssay (EPA / NIEHS).
Several values for one entry are separate records, joined by “and”; a condition that tells them apart may be missing. Identical values can stand only once. Some compounds were tested as several samples or in several runs, with calls that do not always agree. Activity calls are given as the source filed them. Rule for the calls: active = hit-call score of the fitted dose curve at least 0.9, where 1 is the maximum; inactive = score below 0.9.

What was measured:
[1] = read-out: Tissue Factor, F3 (gene 2152); assay: BSK_CASM3C_TissueFactor: BioMAP Diversity Plus: CASM3C Assay for Tissue Factor Biomarker Activity (AID 2283052); details: primary human coronary artery smooth muscle cells; actives raise or lower the signal;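 note: cell surface tissue factor protein level read by ELISA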
[2] = read-out: Interferon-gamma inducible Protein 10 (IP10), CXCL10 (gene 3627); assay: BSK_hDFCGF_IP10: BioMAP Diversity Plus: hDFCGF Assay for Interferon-gamma inducible Protein 10 (IP10) Biomarker Activity (AID 2283053); details: primary human foreskin fibroblasts; actives raise or lower the signal
Procedure, shortened: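 ELISA quantification of IP-10 after a 24 h chemical exposure of human dermal foreskin fibroblast primary cultures. Both increases and decreases versus DMSO fitted.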

[3] = read-out: Urokinase-type plasminogen activator receptor (uPAR), PLAUR (gene 5329); assay: BSK_CASM3C_uPAR: BioMAP Diversity Plus: CASM3C Assay for Urokinase-type plasminogen activator receptor (uPAR) Biomarker Activity (AID 2283054); details: primary human coronary artery smooth muscle cells; actives raise or lower the signal;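 note: cell-surface uPAR protein level quantified by ELISA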
[4] = read-out: Vascular cell adhesion molecule 1 (VCAM1), VCAM1 (gene 7412); assay: BSK_CASM3C_VCAM1: BioMAP Diversity Plus: CASM3C Assay for Vascular cell adhesion molecule 1 (VCAM1) Biomarker Activity (AID 2283055); details: primary human coronary artery smooth muscle cells; actives raise or lower the signal;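 note: VCAM-1 protein level quantified by ELISA on the cells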
[5] = read-out: Collagen III, COL3A1 (gene 1281); assay: BSK_hDFCGF_CollagenIII: BioMAP Diversity Plus: hDFCGF Assay for Collagen III Biomarker Activity (AID 2283056); details: primary human foreskin fibroblasts; actives raise or lower the signal
Procedure, shortened: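 ELISA readout of Collagen III in human dermal (foreskin) fibroblasts, taken 24 h post-treatment. Gain or loss relative to DMSO vehicle fitted in both directions.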

[6] = read-out: Epidermal growth factor receptor (EGFR), EGFR (gene 1956); assay: BSK_hDFCGF_EGFR: BioMAP Diversity Plus: hDFCGF Assay for Epidermal growth factor receptor (EGFR) Biomarker Activity (AID 2283057); details: primary human foreskin fibroblasts; actives raise or lower the signal
Procedure, shortened: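 EGFR levels by ELISA in human dermal fibroblast cultures, 24 h post-treatment, fitted bidirectionally versus DMSO. Parallel wells stained with sulforhodamine B to detect overt cytotoxicity.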

[7] = read-out: Interleukin-8 (IL8), CXCL8 (gene 3576); assay: BSK_hDFCGF_IL8: BioMAP Diversity Plus: hDFCGF Assay for Interleukin-8 (IL8) Biomarker Activity (AID 2283058); details: primary human foreskin fibroblasts; actives raise or lower the signal
Procedure, shortened: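 IL-8 levels read by ELISA at 24 hours after dosing human skin fibroblast cultures. Parallel SRB staining assessed overt cytotoxicity, and gain or loss of signal was fitted against DMSO control.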

[8] = BSK_hDFCGF_Proliferation: Cell Proliferation Assessment in the BioMAP Diversity Plus: hDFCGF Assay (AID 2283059); details: primary human foreskin fibroblasts;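 note: curves fitted for both rise and fall of signal versus DMSO baseline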
Procedure, shortened: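 This proliferation readout used SRB total-protein staining of human foreskin fibroblasts […], normalized to DMSO with bidirectional curve fitting.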

[9] = read-out: Macrophage colony-stimulating factor (MCSF), CSF1 (gene 1435); assay: BSK_hDFCGF_MCSF: BioMAP Diversity Plus: hDFCGF Assay for Macrophage colony-stimulating factor (MCSF) Biomarker Activity (AID 2283060); details: primary human foreskin fibroblasts; actives raise or lower the signal
Procedure, shortened: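 M-CSF levels read by ELISA at 24 h post-dosing in human skin fibroblasts. Parallel cultures stained with SRB assessed cytotoxicity at the same time point; response fitted in both directions against the DMSO baseline.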

[10] = BSK_hDFCGF_SRB: Viability Assessment in the BioMAP Diversity Plus: hDFCGF Assay (AID 2283061); details: primary human foreskin fibroblasts;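 note: cells exposed to compound for 24 h before the read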
Procedure, shortened: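 Viability was read as total protein: after 10% TCA fixation, wells were stained with 0.1% sulforhodamine B and read at 560 nm. Primary human foreskin fibroblasts were dosed for 24 h, with bidirectional fitting versus DMSO.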

[11] = read-out: TIMP metallopeptidase inhibitor 1 (TIMP1), TIMP1 (gene 7076); assay: BSK_hDFCGF_TIMP1: BioMAP Diversity Plus: hDFCGF Assay for TIMP metallopeptidase inhibitor 1 (TIMP1) Biomarker Activity (AID 2283062); details: primary human foreskin fibroblasts; actives raise or lower the signal
Procedure, shortened: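 TIMP-1 measured by ELISA 24 h after chemical dosing of primary human skin fibroblasts, with gain or loss fitted relative to DMSO. Parallel SRB staining (560 nm) monitored overt cytotoxicity.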

[12] = read-out: Monokine induced gamma interferon (MIG), CXCL9 (gene 4283); assay: BSK_hDFCGF_MIG: BioMAP Diversity Plus: hDFCGF Assay for Monokine induced gamma interferon (MIG) Biomarker Activity (AID 2283063); details: primary human foreskin fibroblasts; actives raise or lower the signal
Procedure, shortened: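 Human primary foreskin fibroblasts in the hDFCGF system, exposed to test chemical for 24 h; MIG measured by ELISA. Bidirectional curve fitting against DMSO negative control as activity baseline.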

[13] = read-out: Matrix Metallopeptidase 1 (MMP1), MMP1 (gene 4312); assay: BSK_hDFCGF_MMP1: BioMAP Diversity Plus: hDFCGF Assay for Matrix Metallopeptidase 1 (MMP1) Biomarker Activity (AID 2283064); details: primary human foreskin fibroblasts; actives raise or lower the signal
Procedure, shortened: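 MMP1 levels quantified by ELISA 24 h after dosing human dermal fibroblast cultures, with parallel SRB total-protein staining for overt cytotoxicity. Data fitted in both directions against DMSO baseline.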

[14] = read-out: Vascular cell adhesion molecule 1 (VCAM1), VCAM1 (gene 7412); assay: BSK_hDFCGF_VCAM1: BioMAP Diversity Plus: hDFCGF Assay for Vascular cell adhesion molecule 1 (VCAM1) Biomarker Activity (AID 2283065); details: primary human foreskin fibroblasts; actives raise or lower the signal;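 for AC50: VCAM-1 protein level quantified by ELISA after 24 h chemical exposure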
Procedure, shortened: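 ELISA readout of VCAM-1 on human dermal fibroblast primary cultures, 24 h after chemical exposure. Gain or loss of signal fitted in both directions against DMSO baseline.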

[15] = read-out: Plasminogen activator inhibitor-1 (PAI1), SERPINE1 (gene 5054); assay: BSK_hDFCGF_PAI1: BioMAP Diversity Plus: hDFCGF Assay for Plasminogen activator inhibitor-1 (PAI1) Biomarker Activity (AID 2283066); details: primary human foreskin fibroblasts; actives raise or lower the signal
Procedure, shortened: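 PAI-1 levels in human dermal foreskin fibroblasts were quantified by ELISA 24 h after dosing, with gain or loss analysed against DMSO. Overt cytotoxicity was checked by sulforhodamine B total-protein staining in parallel cultures.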

[16] = read-out: Intercellular Adhesion Molecule 1 (ICAM1), ICAM1 (gene 3383); assay: BSK_KF3CT_ICAM1: BioMAP Diversity Plus: KF3CT Assay for Intercellular Adhesion Molecule 1 (ICAM1) Biomarker Activity (AID 2283067); details: primary human keratinocytes with fibroblasts; actives raise or lower the signal
Procedure, shortened: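 Cell-surface ICAM-1 was measured by ELISA 24 h after dosing primary human skin keratinocytes co-cultured with fibroblasts. Parallel SRB staining tracked overt cytotoxicity. Gain or loss of signal was fitted relative to DMSO.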

[17] = read-out: Interferon-gamma inducible Protein 10 (IP10), CXCL10 (gene 3627); assay: BSK_KF3CT_IP10: BioMAP Diversity Plus: KF3CT Assay for Interferon-gamma inducible Protein 10 (IP10) Biomarker Activity (AID 2283068); details: primary human keratinocytes with fibroblasts; actives raise or lower the signal
Procedure, shortened: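 Signal is secreted/surface IP-10 by ELISA in a human primary skin co-culture of keratinocytes and foreskin fibroblasts, taken 24 h post-dosing; DMSO served as negative control.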

[18] = BSK_KF3CT_SRB: Viability Assessment in the BioMAP Diversity Plus: KF3CT Assay (AID 2283069); details: primary human keratinocytes with fibroblasts;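 note: read 24 h after compound addition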
Procedure, shortened: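 Cytotoxicity was gauged by SRB staining (0.1% SRB, 10% TCA fixation, 560 nm) of parallel cultures at 24 h. The cells were primary human skin keratinocytes co-cultured with fibroblasts, and activity was fitted in both directions against DMSO.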

[19] = read-out: Interleukin-1 alpha (IL1a), IL1A (gene 3552); assay: BSK_KF3CT_IL1a: BioMAP Diversity Plus: KF3CT Assay for Interleukin-1 alpha (IL1a) Biomarker Activity (AID 2283070); details: primary human keratinocytes with fibroblasts; actives raise or lower the signal
Procedure, shortened: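 IL-1a was detected by ELISA 24 h after chemical treatment of a co-culture of human skin keratinocytes and foreskin fibroblasts. Gain or loss of signal was fitted against the DMSO baseline.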

[20] = read-out: TIMP metallopeptidase inhibitor 2 (TIMP2), TIMP2 (gene 7077); assay: BSK_KF3CT_TIMP2: BioMAP Diversity Plus: KF3CT Assay for TIMP metallopeptidase inhibitor 2 (TIMP2) Biomarker Activity (AID 2283071); details: primary human keratinocytes with fibroblasts; actives raise or lower the signal
Procedure, shortened: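 TIMP-2 measured by ELISA at 24 h in human keratinocyte/fibroblast primary co-cultures exposed to chemicals. Both increases and decreases were fitted against DMSO. Parallel cultures were stained with SRB for total protein as an overt-cytotoxicity check.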

Measured: AC50

C=C(C)C(=O)OCC(F)(F)C(F)(F)C(F)(F)C(F)(F)C(F)(F)C(F)(F)C(F)(F)F
active: [10] 1.4 µM
inactive: [1] | [2] | [3] | [4] | [5] | [6] | [7] | [8] | [9] | [10] | [11] | [12] | [13] | [14] | [15] | [16] | [17] | [18] | [19] | [20]

FC(F)(I)C(F)(F)C(F)(F)C(F)(F)I
inactive: [1] | [6]
active: [1] 30 µM and 40.4 µM | [2] 47.9 µM and 55.1 µM and 58.4 µM | [3] 47.2 µM and 43.9 µM and 54.4 µM | [4] 45.7 µM and 45.6 µM and 47.9 µM | [5] 30 µM and 44.1 µM and 39.5 µM | [7] 53.7 µM and 54.7 µM and 56.5 µM | [8] 48.7 µM and 45.5 µM and 43.3 µM | [9] 51.1 µM and 47.7 µM and 58.5 µM | [10] 46.3 µM and 52.7 µM and 54 µM | [11] 45.3 µM and 46.7 µM and 47.2 µM | [12] 50.1 µM and 46 µM and 54.4 µM | [13] 56.1 µM and 47.6 µM and 46.9 µM | [14] 50.3 µM and 57.2 µM and 46.4 µM | [15] 45.1 µM and 50.2 µM and 44.9 µM | [16] 45.5 µM and 46.4 µM and 46.6 µM | [17] 52.2 µM and 58.4 µM and 56.6 µM | [19] 53.2 µM and 47.2 µM and 47.7 µM | [20] 54.2 µM and 46.7 µM and 53.1 µM

CC(=O)Nc1ccc(N=Nc2cc(C)ccc2O)cc1
active: [2] 34.1 µM | [4] 9.54 µM | [8] 20 µM | [9] 30.8 µM | [12] 33.8 µM | [13] 31 µM | [14] 30.2 µM | [16] 20 µM | [17] 34 µM | [19] 20 µM
inactive: [1] | [3] | [5] | [6] | [7] | [10] | [11] | [15] | [20]

O=C(O)C(F)(F)C(F)(F)C(F)(F)C(F)(F)C(F)(F)C(F)(F)C(F)(F)C(F)(F)C(F)(F)C(F)(F)C(F)(F)C(F)(F)C(F)(F)F
active: [2] 5.35 µM | [5] 641 nM
inactive: [1] | [2] | [3] | [4] | [5] | [6] | [7] | [8] | [9] | [10] | [11] | [12] | [13] | [14] | [15] | [16] | [17] | [18] | [19] | [20]
